Measured values reported in article PMC4336329 (PLoS ONE, 2015).
Out of some 310,000 compounds screened, about 2,200 (0.71%) showed an effect of 50% or more. The effect is printed as a negative number. Only a selection was taken, and strong results are over-represented in it overall.

These molecules were tested against human ether-à-go-go-related gene (hERG) potassium channel (human, UniProt Q12809) (assay: primary screen, population patch clamp on CHO cells stably expressing hERG; higher = less effect of the substance).
Sequence of human ether-à-go-go-related gene (hERG) potassium channel (Q12809 whole entry, looked up): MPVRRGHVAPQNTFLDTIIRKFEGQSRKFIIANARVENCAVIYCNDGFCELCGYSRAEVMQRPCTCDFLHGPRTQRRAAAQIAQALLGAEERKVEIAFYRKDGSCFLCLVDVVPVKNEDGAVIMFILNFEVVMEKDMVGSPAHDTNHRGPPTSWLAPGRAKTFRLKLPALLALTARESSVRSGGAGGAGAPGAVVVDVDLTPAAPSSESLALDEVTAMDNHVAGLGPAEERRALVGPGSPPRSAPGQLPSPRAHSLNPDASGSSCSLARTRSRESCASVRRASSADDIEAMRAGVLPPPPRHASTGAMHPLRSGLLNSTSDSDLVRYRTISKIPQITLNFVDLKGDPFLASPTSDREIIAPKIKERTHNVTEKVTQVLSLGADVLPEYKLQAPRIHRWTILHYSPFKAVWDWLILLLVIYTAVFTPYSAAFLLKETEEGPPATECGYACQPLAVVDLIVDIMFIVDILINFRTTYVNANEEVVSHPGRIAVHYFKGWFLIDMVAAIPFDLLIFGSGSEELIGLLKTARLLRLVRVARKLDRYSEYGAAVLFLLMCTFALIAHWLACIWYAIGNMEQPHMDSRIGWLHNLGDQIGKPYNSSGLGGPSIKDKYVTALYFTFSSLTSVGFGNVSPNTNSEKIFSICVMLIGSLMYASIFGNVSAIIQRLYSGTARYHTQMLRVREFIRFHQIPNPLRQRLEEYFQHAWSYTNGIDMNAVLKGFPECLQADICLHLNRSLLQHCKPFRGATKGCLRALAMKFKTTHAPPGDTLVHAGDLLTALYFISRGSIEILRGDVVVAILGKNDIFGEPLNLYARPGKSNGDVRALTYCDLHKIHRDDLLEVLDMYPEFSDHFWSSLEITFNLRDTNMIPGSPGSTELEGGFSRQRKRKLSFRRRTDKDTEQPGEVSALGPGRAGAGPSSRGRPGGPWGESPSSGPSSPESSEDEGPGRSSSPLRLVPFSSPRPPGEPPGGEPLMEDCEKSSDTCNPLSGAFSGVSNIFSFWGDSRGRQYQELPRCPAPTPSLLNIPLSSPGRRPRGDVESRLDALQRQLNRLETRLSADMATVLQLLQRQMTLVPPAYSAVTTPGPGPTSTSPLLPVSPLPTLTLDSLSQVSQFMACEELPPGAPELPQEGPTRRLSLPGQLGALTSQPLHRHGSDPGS

Structure (SMILES) | hERG current change (%, negative = inhibition) at 1uM [%]
Cc1ccc(OCCC(=O)OCC(=O)NC(=O)NC2CCCCC2)cc1 | 14.2
Cc1cc(C)c(NC(=O)CCCSc2nnc(N)s2)c(C)c1 | -4.26
Cc1oc(-c2cccc(Cl)c2)nc1CN1CCC(C(=O)NC2CC2)CC1 | 14.6
Cc1ccc(CCN2CC(C(=O)NCCCN3CCOCC3)CC2=O)cc1 (stereo not shown) | 16.5
COc1cccc(C(=O)NNS(=O)(=O)c2ccc(C)cc2)c1 | 13
Nc1cccc(Cl)c1N1CCOCC1 | 9
O=C(Nc1ccc(F)cc1)C1CCN(C(=O)c2ccc([N+](=O)[O-])cc2)CC1 | 11.5
CCOCC(=O)Nc1c(C(=O)N2CCN(c3ncccn3)CC2)oc2ccccc12 | 5.42
COc1cc2c(=O)n(CCC(=O)NCC3CCCO3)c(=O)n(CC(=O)Nc3ccc(C)c(C)c3)c2cc1OC (stereo not shown) | 11.6
COc1ccc(-c2coc3c(C)c4oc(=O)c(CCC(=O)O)c(C)c4cc23)cc1 | 6.19
O=C1CC(=C2c3ccccc3-c3ccccc32)C(=O)N1CCN1CCN(c2cccc(Cl)c2)CC1 | 7.4
O=C(N/C(=C/c1ccc(F)cc1)C(=O)N1CCCC1)c1ccccc1 | 25.3
Cn1c(=O)[nH]c(=O)c2c1nc(SCCN1CCCCC1)n2CCCc1ccccc1 | -57.3
COc1ccc(NC(=O)CN2CCCCC2)cc1.O=C(O)C(=O)O | 10.6
CC(=O)Nc1ccc(C(=O)Nc2nc(-c3cc(C)n(Cc4ccccc4)c3C)cs2)cc1 | 11.3
COc1ccc(C(=O)C2CCCN(Cc3cn[nH]c3-c3ccc(F)cc3)C2)cc1OC (stereo not shown) | -25.9
O=C1OCCC1Sc1nnc(-c2ccc3c(c2)OCO3)n1-c1ccccc1 (stereo not shown) | 4.75
O=C(NCc1n[nH]c(=S)n1-c1cccc(Cl)c1)c1cccs1 | 9.04
Cc1cccc2c1-c1sc(C(=O)NCCCN3CCC(C)CC3)cc1CO2 | -5.27
CCCn1nnnc1NCc1ccc(N2CCCC2)cc1 | -1.22
CC(=O)c1ccc(-n2c(-c3cc(-c4ccsc4)n[nH]3)n[nH]c2=S)cc1 | 7.9
O=C(/C=C/c1cccc([N+](=O)[O-])c1)OC1CCCCC1=O (stereo not shown) | 9.96
COc1ccc(S(=O)(=O)NCC2CCCN(Cc3ccc(O)cc3)C2)cc1 (stereo not shown) | -12.2

Structure (SMILES) | hERG current change (%, negative = inhibition) at 1uM [%]
Cc1ccc(NC(=O)CSCC(=O)Nc2ccc(S(=O)(=O)N3CCOCC3)cc2)cc1 | 11.4
Clc1ccc(C[n+]2cc(-c3ccccc3)n3c2CCC3)cc1.[Cl-] | 7.34
COc1ccc(S(=O)(=O)NCCC(C)C)cc1C | 4.62
Cc1cc(C(=O)NC2=NCCS2)cs1 | -13
CCn1c(SCC(=O)Nc2ccccc2)nc2nc3c(cc2c1=O)COC(C)(C)C3 | -12.4
Cc1ccc2cc(C#N)c(N3CCN(C(=O)c4ccccc4)CC3)nc2c1 | -6.89
Cl.Nc1nc(-c2ccc3c(c2)OCCO3)cs1 | 14.3
Cc1ccc(S(=O)(=O)N2CCN(C(=O)CN3CCCSc4ccccc43)CC2)cc1 | 3.85
CC(C)Oc1ccc(CN2CCC(n3nccc3NC(=O)CCc3ccccc3)CC2)cc1 | -86.3
Cc1cc(NCCCN2CCOCC2)n2c(nc3ccccc32)c1C#N | -0.298
O=C(CN1CCN(CCC(=O)Nc2ccccc2F)CC1)Nc1ccc(F)cc1 | -78.3
CCOc1cccc(C2/C(=C(/O)c3ccc4c(c3)CC(C)O4)C(=O)C(=O)N2Cc2cccnc2)c1 (stereo not shown) | 18.4
C/C(=N\N=C(c1ccccc1)c1ccccc1)c1ccco1 | 5.46
Cc1ccc(C(=O)Cn2c(N3CCOCC3)nc3c2c(=O)n(C)c(=O)n3C)cc1 | 5.32
COc1ccc(-c2[nH]ncc2CN2CCC(OCc3cccnc3)CC2)c(F)c1 | -10.6
CCOCCCn1c(=NC(=O)c2cccnc2)c(C(=O)OCC)cc2c(=O)n3ccccc3nc21 | -67.8
CC(=O)c1ccc(N2CCN(C(=O)COc3ccc(F)cc3)CC2)c(F)c1 | -62.7
CCc1ccccc1OCCCCN1CCCC1.O=C(O)C(=O)O | -2.73
COC(=O)c1[nH]c2ccc(C)cc2c1NC(=O)C(C)N1CCN(C2CCCCC2)CC1 (stereo not shown) | -81
CCOC(=O)C1(CCCc2ccccc2)CCN(Cc2cnn(C)c2)CC1 | -46.4
CCCOC(=O)c1cc(-c2ccc(C=O)o2)ccc1Cl | 3.2
Cc1cc(Br)ccc1OCCN1CCCC1.O=C(O)C(=O)O | -7.85
COc1ccc(CN2CCC(n3nccc3NC(=O)C3CC3)CC2)cc1O | -18.7

Structure (SMILES) | hERG current change (%, negative = inhibition) at 1uM [%]
OC(COc1ccc(Cl)cc1)CN1CCN(c2ccccn2)CC1 (stereo not shown) | -37.7
Cc1c(C(=O)N2CCC3(CC2)CC(=O)c2ccccc2O3)cccc1[N+](=O)[O-] | -83.9
COc1ccc(C(=O)Nc2c(C)ccc3nsnc23)cc1[N+](=O)[O-] | 3.23
CCN1CCCC1CNC(=O)c1cc2ccc(OC)cc2[nH]1 (stereo not shown) | 5.34
O=C(NCCCN1CCCC1=O)C1CCN(S(=O)(=O)c2cccc(C(F)(F)F)c2)CC1 | 23.6
CCOc1ccc(C(=O)C2CCN(C(=O)c3ccc([N+](=O)[O-])cc3)CC2)cc1 | -81.1
CCN1CCN(CCc2nc3cc(NC(=O)COc4ccccc4)ccc3n2C)CC1 | 0.262
CCCN1C2CCCC1CC(NC(=S)Nc1cccc(C)c1)C2 (stereo not shown) | -12.7
CCN(CC)CCOc1nnc(-c2ccc(C)cc2)c2ccccc12 | -58.4
Cc1ccc(CN2CCN(Cc3ccccn3)CC2CCO)cc1 (stereo not shown) | -5.1
COc1ccccc1-c1csc(NC(=O)c2ccc(N3C(=O)CCC3=O)cc2)n1 | 5.85
CC1CN(C(=O)COc2ccc3c(-c4ccccc4)cc(=O)oc3c2)CC(C)O1 (stereo not shown) | 10.8
Cc1ccc(C(=O)N/C(=C\c2ccccc2)C(=O)NCCN2CCOCC2)cc1 | -38.7
O=C(CS(=O)(=O)Cc1ccccc1)Nc1ncccn1 | 13
CN1CCN(C(=O)c2cc3ccccc3oc2=O)CC1 | 8.34
CC(=O)Nc1ccc(-n2c(C)ccc2C)cc1 | 12.9
COc1ccc(C(=O)NC(=O)NC2(C(Cl)(Cl)Cl)OCCO2)cc1 | 8.1
CCN1CCN(c2c(Cl)cccc2NC(=O)c2ccc(Br)o2)CC1 | -59.3
CCOC(=O)CSc1nc2ccccc2c(=O)n1CC1COc2ccccc2O1 (stereo not shown) | 6.59
Cc1ccc(C(=O)N/C(=C\c2ccc(F)cc2)C(=O)NCc2ccncc2)cc1 | -81.2
COc1ccc(CCN(C)CC(O)COc2ccc(C(C)=O)cc2OC)cc1OC (stereo not shown) | 8.67
COc1nnc(-c2ccc(C)c(S(=O)(=O)NC(C)C)c2)c2ccccc12 | -5.36
CCn1cc(C(=O)NCc2ccco2)c2cc(OC)c(OC)cc2c1=O | -8.54

Structure (SMILES) | hERG current change (%, negative = inhibition) at 1uM [%]
Cc1csc(NC(=O)CSc2nnc(-c3ccccn3)n2-c2ccc(C)c(C)c2)n1 | -57.4
Cc1ccc(/C=N\NC(=O)CCc2n[nH]c(=O)[nH]c2=O)o1 | 10.9
COc1ccccc1N1CCN(Cc2ccc(Br)cc2)CC1.O=C(O)C(=O)O | -6.63
O=C(CSc1nnc(COc2ccc(Cl)cc2)o1)NC1CCCCC1 | -2.69
CC(Nc1nc(N2CCN(S(C)(=O)=O)CC2)nc2ccccc12)c1ccccc1 (stereo not shown) | -14
Cc1ccc(CN2CCN(CC(=O)N=Nc3c(O)[nH]c4ccccc34)CC2)cc1 | -75.3
O=C(O)C(=O)O.O=[N+]([O-])c1ccc(OCCN2CCNCC2)cc1 | -52.2
O=C(c1ccco1)N1CCN(C(=O)c2ccc(-c3ccc(Cl)cc3)o2)CC1 | -67.5
CC1CC1C(=O)Nc1nc(-c2cccs2)c(-c2cccs2)s1 (stereo not shown) | 7.23
Cc1cccc(NC(=O)CN2CCN(C(=O)c3cccc(-n4cnnn4)c3)CC2)c1C | -11.9
COc1ccc(C)cc1NC(=O)C1CCCN(S(=O)(=O)c2ccc(-n3cnnn3)cc2)C1 (stereo not shown) | -71.4
COc1ccccc1C(=O)Nc1ccnn1C1CCN(C)CC1 | 4.47
Cn1c(=O)c2c(nc(SCCN3CCOCC3)n2Cc2ccccc2)n(C)c1=O | -5.7
CCOc1ccc(Nc2nc(N)nc(CN(C)C3CCCCC3)n2)cc1 | -58.2
CC(CNC(=O)c1ccc(N)cc1)NC(=O)c1ccc(N)cc1 (stereo not shown) | 12
C=CCn1c(SCC(=O)O)nnc1-c1cccs1 | 9.03
Cc1ccc(Cl)cc1N1CCN(C(=O)Cc2cn(C)c3ccccc23)CC1 | 13.8
COc1ccc(CCNC(=O)Cn2c(=O)n(CC3CCCO3)c(=O)c3ccccc32)cc1OC (stereo not shown) | 3.58
Brc1ccc(C=Nc2ccc(Nc3ccccc3)cc2)s1 | 14.7
CCC(C)NC(=O)C(=O)NCc1ccncc1 (stereo not shown) | 10.8
CCOP1(=S)Oc2cc3c(cc2C(C(=O)OC)(C(F)(F)F)O1)OCO3 (stereo not shown) | 5.27
Cl.O=C1C2C3C=CC(C4CC34)C2C(=O)N1CCCCN1CCN(c2ccc(F)cc2)CC1 (stereo not shown) | -69.2
